Experiment [1] has as its target Furin (Homo sapiens) (UniProt P09958). As to the kind of experiment: Furin counterscreen qHTS for Zika virus inhibitors (AID 1347149).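 For activity change, negative = inhibition: purified recombinant full-length human furin enzyme at 5 nM; fluorescence gain from furin cutting a BOC-RVRR-AMC peptide substrate over 15 min; top concentration of the series differs between compounds; plate controls were no-inhibitor control for no effect and no-enzyme control for full effect.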 Note: nearly all actives have a fitted effect of over 70% in size. Note: potency is the fitted concentration of half-maximal effect. The procedure, abridged:
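Counterscreen measures cleavage of 2 microM BOC-RVRR-AMC, below its ~15 microM Km, by 5 nM full-length human furin at pH 7.0 after a 15-min compound preincubation. Inhibition derives from the 15-min fluorescence increase at 37C.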
On the technique in general: Counterscreens check selectivity or assay interference.

Experiment [2] relates to Zika virus NS2B-NS3 protease (unlinked complex). Kind of experiment: Confirmatory screen GU AMC qHTS for Zika virus inhibitors (AID 1347153). Note: nearly all actives have a fitted effect of over 70% in size. Note: potency is the fitted concentration of half-maximal effect. The procedure, abridged:
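Unlinked enzyme 25 nM, Tris pH 8.0/0.01% Tween 20; cpd 15 min RT, dark; + AMC substrate 10 µM (Km 18.3 µM); 340/450 nm read at t0 and 15 min; % inhibition → 4-param fit.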

The test system of experiment [3] is Zika virus NS2B-NS3 protease. As to the kind of experiment: Primary screen GU AMC qHTS for Zika virus inhibitors (AID 1347154).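 For activity change, negative = inhibition: 0% = no-inhibitor control and -100% = no-enzyme control.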 Note: nearly all actives have a fitted effect of over 70% in size. Note: potency is the fitted concentration of half-maximal effect. The essentials:
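Unlinked Zika NS2B hydrophilic domain–NS3 protease complex at 25 nM in 10 mM Tris-HCl pH 8.0, 0.01% Tween 20, with an AMC peptide substrate. Fluorescence change (340/450 nm) over 15 min at room temperature, normalized to controls, fitted to 4-parameter Hill.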
On the technique in general: qHTS replaces the single test concentration by a dilution series.

Experiment [4] deals with N-terminal Xaa-Pro-Lys N-methyltransferase 1 (Homo sapiens) (UniProt Q9BV86). As to the kind of experiment: qHTS Assay for Inhibitors of N-terminal methyltransferase 1 (NTMT1): LOPAC validation of the NTMT1 SAHH-coupled ThioGlo3 Assay (AID 1347143).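 Note: SAH from peptide methylation measured as thiol fluorescence via SAHH coupling and ThioGlo3; potency is the fitted concentration of half-maximal effect; nearly all actives have a fitted effect of over 70% in size.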 Conditions: recombinant NTMT1, SAHH-coupled ThioGlo3 fluorescence. The essentials:
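Steps: dispense 125nM NTMT1; pin-transfer test compounds at several concentrations, with 1uM RCC1-6 peptide as control; incubate 1 min; start with reagent holding 100uM SAM, 10uM SAHH, 15uM ThioGlo3; read at 0 and 30 min.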

In experiment [5] the test system is Zika virus NS2B-NS3 protease (unlinked). As to the kind of experiment: Optimization of GU AMC qHTS for Zika virus inhibitors: Unlinked NS2B-NS3 protease assay (AID 1347151). Note: potency is the fitted concentration of half-maximal effect; nearly all actives have a fitted effect of over 80% in size. The conditions noted are these: recombinant ZIKV NS2B-NS3 protease, fluorogenic AMC substrate. The essentials:
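Noncovalent NS2B hydrophilic domain–NS3 protease complex (25 nM final) in 10 mM Tris-HCl pH 8.0, 0.01% Tween 20; AMC substrate, room temperature 15 min (~20% conversion); fluorescence change normalized, 4-parameter Hill fit.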

The subject of experiment [6] is Zika virus NS2B-NS3 protease (unlinked complex). Kind of experiment: Primary screen GU Rhodamine qHTS for Zika virus inhibitors: Unlinked NS2B-NS3 protease assay (AID 1347159). For activity change, negative = inhibition: % is set by controls: 0 for no effect and ±100 for the full control effect. Note: nearly all actives have a fitted effect of over 60% in size. Note: potency is the fitted concentration of half-maximal effect. The procedure, abridged:
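Unlinked NS2B/NS3, 25 nM; Rhod110 peptide, 1.5 microM; compounds, up to 114 microM. Reaction run 15 min at RT in 10 mM Tris-HCl pH 8.0, 0.01% Tween 20; kinetic fluorescence change fitted with a 4-parameter Hill model.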

The nature of experiment [7]: Confirmatory screen GU Rhodamine qHTS for Zika virus inhibitors qHTS (AID 1347157).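 For activity change, negative = inhibition: plate controls were no-inhibitor wells for no effect and no-enzyme wells for full effect.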 Note: nearly all actives have a fitted effect of over 70% in size. Note: potency is the fitted concentration of half-maximal effect. The procedure, abridged: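 Compounds, tested up to 114 microM, were incubated for 15 minutes with 25 nM unlinked NS2B-NS3 protease at pH 8.0. Cleavage of 1.5 microM Rhodamine110 substrate was then followed by fluorescence for 15 minutes.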
The nature of experiment [8]: ZIKV-mCherry secondary qHTS for Zika virus inhibitors (AID 1347158). Note: top concentration of the series differs between compounds. The procedure, abridged: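 Read-out is percent infection: mCherry-positive Vero cells (nuclear-proximal intensity >450 RFU, 3 SD above negative controls) counted by high-content imaging of Hoechst-stained, PFA-fixed wells after 48-72 h with ZIKV-mCherry at MOI 1 and compound.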

The source of these data is PubChem BioAssay (NCATS).

Each structure is given as a SMILES string. Records with an inconclusive call do not appear. A number with no mark means an inactive call. Active and inactive are the calls of the source. Calls come from the whole dose curve; as a rule, active = well fitted curve in the direction sought with a large enough effect; inconclusive = small, poorly fitted or top-dose-only effect, or another doubt; inactive = no such curve, though single readings can be large; an effect the other way counts as inactive or inconclusive.

Chain of Furin (Homo sapiens) (P09958 whole entry, looked up): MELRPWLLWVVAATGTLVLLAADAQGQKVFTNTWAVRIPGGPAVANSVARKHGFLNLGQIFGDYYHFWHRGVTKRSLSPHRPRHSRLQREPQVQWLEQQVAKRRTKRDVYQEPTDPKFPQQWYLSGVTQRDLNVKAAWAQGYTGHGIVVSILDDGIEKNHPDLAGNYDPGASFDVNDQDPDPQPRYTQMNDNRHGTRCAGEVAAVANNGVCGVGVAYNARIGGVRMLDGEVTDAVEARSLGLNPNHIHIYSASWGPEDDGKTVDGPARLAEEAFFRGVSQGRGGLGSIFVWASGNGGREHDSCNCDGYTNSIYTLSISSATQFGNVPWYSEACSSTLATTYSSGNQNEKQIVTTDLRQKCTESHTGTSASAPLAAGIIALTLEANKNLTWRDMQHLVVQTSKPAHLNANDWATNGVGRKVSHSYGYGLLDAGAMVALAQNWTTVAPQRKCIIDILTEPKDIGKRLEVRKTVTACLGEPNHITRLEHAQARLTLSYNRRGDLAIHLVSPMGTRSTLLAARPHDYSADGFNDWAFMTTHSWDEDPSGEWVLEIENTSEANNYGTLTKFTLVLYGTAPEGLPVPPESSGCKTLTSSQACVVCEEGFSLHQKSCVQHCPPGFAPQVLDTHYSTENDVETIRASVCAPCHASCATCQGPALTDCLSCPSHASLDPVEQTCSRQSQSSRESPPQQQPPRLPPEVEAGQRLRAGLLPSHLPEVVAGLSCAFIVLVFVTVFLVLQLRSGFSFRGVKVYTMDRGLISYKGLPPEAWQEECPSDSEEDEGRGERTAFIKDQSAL
Chain of N-terminal Xaa-Pro-Lys N-methyltransferase 1 (Homo sapiens) (Q9BV86 whole entry, looked up): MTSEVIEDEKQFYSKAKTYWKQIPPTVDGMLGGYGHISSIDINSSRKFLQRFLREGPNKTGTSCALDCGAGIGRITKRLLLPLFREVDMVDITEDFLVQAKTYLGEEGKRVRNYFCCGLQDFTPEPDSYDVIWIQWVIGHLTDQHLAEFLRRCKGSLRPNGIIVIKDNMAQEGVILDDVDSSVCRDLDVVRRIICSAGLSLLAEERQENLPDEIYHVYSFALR

As for `CC(C)c1ccccc1Cc1cc(C(=O)Nc2ccc(S(=O)(=O)c3ccccc3C(C)(C)C)cc2)c(O)c(O)c1O`, the Potency entry in experiment [1] and in experiment [2] was “inactive” throughout. For the same compound, in experiment [3], the Potency is 17.1 µM (active).
Consider `O=c1c2ccccc2nc2n1CCc1c-2[nH]c2ccccc12`, for which the Potency was 56.2 µM (active) in experiment [4], 42.9 µM (active) in experiment [1], 26.7 µM (active) in experiment [5] and 30.4 µM (active) in experiment [3]. The Potency result in experiment [6] is “inactive”.
For `C=CC(=O)Nc1cc2c(Nc3ccc(F)c(Cl)c3)ncnc2cc1OCCCN1CCOCC1`, in experiment [3], the Potency result was “inactive”.
Same read-out and setting: the value for `C[C@@H]1CN(CC(=O)Nc2ccc3c(c2)Cc2cccc(-c4cc(=O)cc(N5CCOCC5)o4)c2S3)C[C@H](C)O1` was “inactive”.
As for `N#Cc1c(O)c2c(-c3ccc(-c4ccccc4O)cc3)csc2[nH]c1=O`, the Potency entry in experiment [1] and in experiment [8] was “inactive” throughout. For the same compound, the Potency in experiment [2] is 9.61 µM (active); in experiment [3], 8.57 µM (active); in experiment [7] it was 2.21 µM (active); in experiment [6], 2 µM (active).
As to `Fc1cc(-c2cccc3ncc(-c4cnn(C5CCNCC5)c4)nc23)cc(F)c1CN1CCOCC1`, the Potency entry in experiment [3] is “inactive”.
In the case of `COc1ccc(CC2c3cc(OC)c(OC)cc3CC[N+]2(C)CCC(=O)OCCCCCOC(=O)CC[N+]2(C)CCc3cc(OC)c(OC)cc3C2Cc2ccc(OC)c(OC)c2)cc1OC` (configuration not stated), the activity change, negative = inhibition in experiment [3] is 4.96% [at 6.83 µM].
Regarding `Nc1nc(-c2nn(Cc3ccccc3F)c3ncccc23)nc(N)c1N1CCOCC1`, the Potency entry in experiment [3] was “inactive”.
For the compound `Cc1ccc(CN2CCNCC2)cc1NC(=O)CNc1ccc(F)c(F)c1`, the Potency entry in experiment [3] and in experiment [6] was “inactive” in each case.
Take `CNc1nccc(-c2cccnc2Oc2cc(C(=O)Nc3cccc(C(F)(F)F)c3)ccc2C)n1`: the Potency result in experiment [3] and in experiment [6] was “inactive” throughout.
For the compound `Cn1cc(-c2ccncc2)c(-c2ccc(OCc3ccc4ccccc4n3)cc2)n1`, the Potency entry in experiment [3] and in experiment [6] was “inactive” in each case.
`CCCCCCCCCC(=O)N[C@@H](Cc1c[nH]c2ccccc12)C(=O)N[C@H](CC(N)=O)C(=O)N[C@@H](CC(=O)O)C(=O)N[C@@H]1C(=O)NCC(=O)N[C@@H](CCCN)C(=O)N[C@@H](CC(=O)O)C(=O)N[C@H](C)C(=O)N[C@@H](CC(=O)O)C(=O)NCC(=O)N[C@H](CO)C(=O)N[C@@H]([C@@H](C)CC(=O)O)C(=O)N[C@@H](CC(=O)c2ccccc2N)C(=O)O[C@@H]1C`: the Potency result in experiment [3] and in experiment [6] was “inactive” throughout.
`N#CCNC(=O)c1ccc(-c2ccnc(Nc3ccc(N4CCOCC4)cc3)n2)cc1`: the Potency entry in experiment [3] and in experiment [6] was “inactive” each time.
Regarding `COCCOc1ccc2c(c1)ncn2-c1ccc2cccc(N3CCC(N)CC3)c2n1`, the Potency result in experiment [3] and in experiment [6] was “inactive” throughout.
With `Cn1c(CNc2ccc(C(=N)N)cc2)nc2cc(C(=O)N(CCC(=O)O)c3ccccn3)ccc21`, the Potency result in experiment [3] and in experiment [6] was “inactive” in each case.
Consider `Nc1cccc(-c2cc3c(Oc4cccc(O)c4)ncnc3[nH]2)c1`, for which the Potency result in experiment [6] was “inactive”.
`CCc1cc2c(cc1N1CCC(N3CCOCC3)CC1)C(C)(C)c1[nH]c3cc(C#N)ccc3c1C2=O`: the Potency entry in experiment [3] and in experiment [6] was “inactive” throughout.
In the case of `Clc1cccc(-n2nnnc2NCc2ccccc2Oc2ccccn2)c1Cl`, the Potency entry in experiment [3] and in experiment [6] was “inactive” throughout.
For `Cc1cc(Nc2cc(CN3CCOCC3)c3nc(C)c(Cc4ccc(Cl)cc4F)n3n2)n[nH]1`, the Potency entry in experiment [3] and in experiment [6] was “inactive” in each case.
For the compound `Cc1coc2c1C(=O)C(=O)c1c-2ccc2c1CCCC2(C)C`, the Potency in experiment [6] was 22.4 µM (active).
Regarding `Cn1cc(-c2[nH]c3cc(NC(=O)[C@H](N)C4CCCCC4)cc4c3c2C=NNC4=O)cn1`, the Potency entry in experiment [3] and in experiment [6] was “inactive” throughout.
With `O=C(O)c1ccc2c(c1)nc(Nc1cccc(Cl)c1)c1ccncc12`, in experiment [3], the Potency entry is “inactive”. For the same compound, in experiment [6], the Potency is 39.8 µM (active).
With `CC(O)C1C(=O)N2C(C(=O)O)=C(SC3CNC(C(=O)N(C)C)C3)C(C)C12` (configuration not stated), the Potency result in experiment [3] and in experiment [6] was “inactive” each time.
As for `O=C(c1ccc(Nc2nccc(-c3cc4ccccc4s3)n2)cc1)N1CCC(N2CCCC2)CC1`, the Potency entry in experiment [3] and in experiment [6] was “inactive” in each case.
With `CC(C)Nc1cc(C(F)(F)F)cc2nc(NC(=O)c3cccnc3)nn12`, the Potency entry in experiment [3] and in experiment [6] was “inactive” throughout.
On to `C1Cc2[nH]nc(-c3nn[nH]n3)c2C1`, for which the Potency result in experiment [3] and in experiment [6] was “inactive” throughout.
Turning to `CN(C)c1nc(Cc2ccc(NC(=O)c3ccc4ccccc4c3)cc2)nc(Cl)c1CC(=O)O`, in experiment [3], the Potency entry is “inactive”. Further, the Potency in experiment [6] is 28.2 µM (active).
On to `COc1cc(-c2nn(C3CCC(N4CCN(C(C)=O)CC4)CC3)c3ncnc(N)c23)ccc1NC(=O)c1cc2ccccc2n1C` (configuration not stated), for which the Potency result in experiment [3] and in experiment [6] was “inactive” each time.
Regarding `Nc1ncnc2c1c(-c1cccc(OCc3ccccc3)c1)cn2C1CC(CN2CCCC2)C1` (configuration not stated), the Potency result in experiment [3] and in experiment [6] was “inactive” in each case.
Turning to `CC1(C)CC(=O)c2c(C(F)(F)F)nn(-c3ccc(C(N)=O)c(NC4CCC(OC(=O)CN)CC4)c3)c2C1` (configuration not stated), the Potency entry in experiment [3] and in experiment [6] was “inactive” in each case.
For `CN(C)CC=CC(=O)Nc1cc2c(Nc3ccc(F)c(Cl)c3)ncnc2cc1O[C@H]1CCOC1`, the Potency entry in experiment [3] is “inactive”.
In the case of `O=C(CCCCCCC(=O)Nc1ccc([C@H]2O[C@@H](CSc3nc(-c4ccccc4)c(-c4ccccc4)o3)C[C@@H](c3ccc(CO)cc3)O2)cc1)NO`, in experiment [6], the Potency was 8.91 µM (active).
`C[C@@H]1COC(Nc2ccc3ncnc(Nc4ccc(OCc5nccs5)c(Cl)c4)c3c2)=N1`: the Potency result in experiment [3] and in experiment [6] was “inactive” in each case.
Regarding `O=C(Nc1nc2cccc(-c3ccc(CN4CCS(=O)(=O)CC4)cc3)n2n1)C1CC1`, the Potency result in experiment [3] and in experiment [6] was “inactive” throughout.
For the compound `CC1(O)CC(c2nc(-c3ccc4ccc(-c5ccccc5)nc4c3)c3c(N)nccn23)C1` (configuration not stated), the Potency entry in experiment [3] and in experiment [6] was “inactive” throughout.
On to `c1ccc2c(CCNc3ccc(Nc4ccncc4)cc3)c[nH]c2c1`, for which the Potency entry in experiment [3] and in experiment [6] was “inactive” throughout.
Take `Nc1nc(Nc2ccc(S(N)(=O)=O)cc2)nn1C(=O)c1c(F)cccc1F`: the Potency result in experiment [3] and in experiment [6] was “inactive” in each case.
For the compound `O=C(O)Cn1nnc(-c2cc(N3CCC(Oc4cc(F)ccc4Br)CC3)no2)n1`, the Potency was 27.8 µM (active) in experiment [7] and 22.4 µM (active) in experiment [6].
As to `COc1cc2c(cc1-c1c(C)noc1C)ncc1[nH]c(=O)n([C@H](C)c3ccccn3)c12`, the Potency result in experiment [7] and in experiment [6] was “inactive” each time.
With `NC(=O)c1c(OCc2c(F)cc(Br)cc2F)nsc1NC(=O)NCCCCN1CCCC1`, the Potency result in experiment [3] and in experiment [6] was “inactive” each time.
For `COc1ccc(C(=O)CC2(O)C(=O)Nc3c(Cl)ccc(Cl)c32)cc1` (configuration not stated), the Potency result in experiment [3] and in experiment [6] was “inactive” in each case.
`CCN(CC)CCNC(=O)c1ccc2nc(-c3ccccc3)c(-c3ccc(CN4CCC(n5c(=O)[nH]c6ccccc65)CC4)cc3)nc2c1`: the Potency result in experiment [3] and in experiment [6] was “inactive” throughout.
In the case of `CS(=O)(=O)c1ccc(-c2cnc(N)c(C(=O)Nc3ccccc3)n2)cc1`, the Potency result in experiment [3] and in experiment [6] was “inactive” throughout.
`Cc1cc(Nc2nc(N[C@@H](C)c3ccc(F)cc3)c(C#N)cc2F)n[nH]1`: in experiment [6], the Potency result is “inactive”.
Regarding `COc1ccc2c(c1)CC[C@@H](CN(C)CC(=O)O)[C@H]2c1ccccc1`, the Potency result in experiment [3] and in experiment [6] was “inactive” throughout.
`CCCn1c(=O)c2[nH]c(-c3cnn(Cc4cccc(C(F)(F)F)c4)c3)nc2n(CC)c1=O`: the Potency entry in experiment [3] and in experiment [6] was “inactive” throughout.
For the compound `Cc1cn2cc(C(=O)N(C)CCO)cc(N[C@@H]3CCOc4cccc(C)c43)c2n1`, the Potency entry in experiment [3] and in experiment [6] was “inactive” each time.
